Screens deposited in PubChem by several laboratories.
HSP90 refold inh – HSP90 refolding inhibition in rabbit reticulocyte lysate | AID 1789 | inhibition, % at 5.6 µM | 290,000 tested, 0.91% active | luciferase refolding luminescence, 3 h;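 active means inhibition above the screen-wide mean plus 3 SD, computed separately per campaign, cut at about 16% in these data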;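 further: 0% = DMSO wells and 100% = 60 µM geldanamycin wells; inhibitors lower the luminescence because luciferase stays unfolded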
HSF1 inh – HSF1 inhibition. NIH3T3-HGL HSE-luciferase, MG132-induced, luminescence 8 h; hits give low values. 300,000 tested, 0.77% active. activity change, negative = inhibition, % at 7.5 µM (by protocol);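 active means more than half of replicate wells show activity change below -50%, luminescence cut by over half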;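 further: luciferase reports HSF-1 transcriptional activity via heat shock element; 0% = median of DMSO wells and -100% = zero luminescence signal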
HSF1 activator – increases HSF-1 driven luciferase reporter signal; AID 504408; activation, % at 9 µM; 300,000 tested, 1.7% active; NIH3T3-HGL HSF-1 luciferase reporter, MG132, 8 h; 100% = twice DMSO control signal;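 active means mean replicate activation of at least 50% with a set share of replicates each reaching 50%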;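 further: 0% = median of the neutral control wells and 100% = twice that signal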
MPTP inh – inhibitors of mitochondrial permeability transition pore; isolated mouse mitochondria, Ca2+ swelling absorbance, 30 min; 360,000 tested, 1.4% active; inhibition, % at 10 µM;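 active means inhibition of 50% or more, scaled per plate between neutral and stimulator controls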;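 further: 0% = DMSO wells given calcium and 100% = 1 mM EGTA wells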
dFosB act – activators of mouse delta FosB homodimer; P13346; AID 493131; purified delta FosB, TAMRA-CDK5 oligo fluorescence polarization; percent of positive-control signal above neutral wells; 340,000 tested, 0.99% active; activation, % at 25 µM;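 active means mean activation above about 17%, with every replicate also reaching it, limit read from the data, passing the limit was not always enough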
Target sequence (P13346 whole entry, looked up): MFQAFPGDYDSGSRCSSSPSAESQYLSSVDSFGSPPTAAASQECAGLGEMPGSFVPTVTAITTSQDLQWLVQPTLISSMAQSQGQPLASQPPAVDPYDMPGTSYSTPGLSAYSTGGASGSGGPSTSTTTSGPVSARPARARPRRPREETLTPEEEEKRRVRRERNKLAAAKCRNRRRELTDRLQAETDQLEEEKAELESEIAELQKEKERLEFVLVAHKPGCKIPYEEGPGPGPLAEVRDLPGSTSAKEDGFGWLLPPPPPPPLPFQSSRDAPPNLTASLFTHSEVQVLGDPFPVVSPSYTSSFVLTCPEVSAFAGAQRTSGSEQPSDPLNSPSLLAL
Platelet DG rel – platelet dense granule release activity | human platelet-rich plasma, SFLLRN dense granule ATP release, luminescence | inhibition, %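 (compounds screened at 7.5 µM in platelet-rich plasma)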 | 300,000 tested, 0.22% active | AID 1663;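 active means mean replicate score, as percent of positive control, at or above 50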
* = called active by the depositor; ? = inconclusive; nt = no result shown. This is a sample that favours compounds with a hit; in the whole collection about 4.9% have one here.

SMILES	HSP90 refold inh	HSF1 inh	HSF1 activator	MPTP inh	dFosB act	Platelet DG rel
Cc1nnc(Sc2cc(NCCCO)c([N+](=O)[O-])c3nonc23)s1	3	?	-17	6	-1	7
O=C(Cc1cccs1)Nc1nc2ccccc2s1	-5	45	66*	21	8	4
O=C(NCCO)c1ccc(-c2cnc3cccnn23)cc1	nt	nt	nt	1	nt	nt
O=C(Nc1ccc2c(c1)OCO2)c1cc2ncc(Br)cn2n1	2	-1	6	-1	28*	5
Cc1ccc2nc(SCC(=O)Nc3cc(C)on3)[nH]c2c1	1	-2	8	-2	-1	1
CCc1ccc(NC(=O)c2ccccc2SC)cc1	-1	-3	29	0	4	-2
CCC(C)Sc1ccc(-c2nc3ccc(C)cn3c2NCc2ccccc2)cc1OC (stereo not drawn)	nt	15	7	13	0	10
CCCCNC(=O)O/N=C(\N)CS(=O)(=O)C(C)(C)C	-1	-8	-29	3	7	-20
CCC1=CC(c2ccccc2)n2ncnc2N1 (stereo not drawn)	nt	-84*	-88	-2	-13	-1
O=C(O)CSc1ccccc1C(=O)O	0	-92*	-94	0	3	2
Cc1cc(NC(=O)Nc2ccc(Cl)cc2)n(C)n1	-1	-1	10	2	1	-2
COc1ccc(N=N/C(=C\O)C(=O)c2cccs2)cc1	2	54	67*	0	-7	-3
CCc1ccc(S(=O)(=O)Nc2ccc(O)c3c(=O)cc(-c4ccccc4Cl)oc23)cc1	nt	5	-4	3	7	-1
Cc1nc(NC(=O)c2ccccc2)sc1C	7	32	58*	1	5	4
CC1=CC(=C(C#N)C#N)C=C(C)N1CCN1CCN(C(=O)Nc2ccc(Cl)c(Cl)c2)CC1	-8	-2	8	8	50*	-2
CCCSc1nc2cc(C)c(C)cc2n1CC(C)O (stereo not drawn)	2	7	15	2	1	2
O=C(Nc1nc(-c2cc3ccccc3oc2=O)cs1)c1ccc(Br)o1	1	32	66*	2	-19	1
CCN(CC(=O)Nc1ccc([N+](=O)[O-])cc1OC)c1ccccc1	0	14	-17	4	-2	-2
CCCS(=O)(=O)NC(=O)C1(C)CCN(C(=O)COc2ccccc2)C1 (stereo not drawn)	nt	nt	nt	-1	nt	nt
CCCCNC(=S)N(C)/N=C/c1ccc(OCc2ccc(C(=O)OC)cc2)c(OC)c1	-4	8	0	1	-3	5
CC1CCCC(C)N1C(=O)CSc1ccc(-c2ccc3c(c2)OCCO3)nn1 (stereo not drawn)	-2	-88*	-91	-2	-14	-3
Cc1c(-c2ccc(Br)cc2)nc2ccccn12	-4	26	51*	-2	-7	-2
Nc1ncnc2c(C3OC(CO)C(O)C3O)c[nH]c12 (stereo not drawn)	nt	91*	91*	2	8	nt
CC1C=Cc2ccccc2N1C(=O)c1ccccc1 (stereo not drawn)	2	-63*	-70	-2	2	-3
N=C1C(c2nc3ccccc3[nH]2)=C(O)CN1c1ccc(CC(=O)O)cc1	0	-54*	-63	0	-9	17
SMILES	HSP90 refold inh	HSF1 inh	HSF1 activator	MPTP inh	dFosB act	Platelet DG rel
CN1CCN(/N=C/c2ccc(N(C)c3ccccc3)cc2)CC1	5	0	8	0	-13	4
CCCc1cc(=O)n2[nH]c(-c3ccc(Cl)cc3)cc2n1	-2	20	64*	1	-10	3
N#Cc1ccccc1CSCCNC(=O)Cc1c(F)cccc1Cl	4	10	17	-1	0	7
Cc1ccc(-c2cc(C(=O)NCCCN3CCOCC3)no2)cc1	6	-76*	-79	-1	0	-2
CCCCCCCCCCCCCCCC(=O)OC(CC(=O)O)C[N+](C)(C)C (stereo not drawn)	nt	nt	nt	-5	11	nt
Cc1cccc(C)c1NC(=O)CSc1nc(-c2ccco2)cc(C(F)(F)F)n1	2	-2	-7	1	-2	-7
CC(C)CCN(C(=O)COc1ccc(C#N)cc1)c1c(N)n(Cc2ccccc2)c(=O)[nH]c1=O	-2	-6	16	nt	nt	1
Cc1ccc(C)c(C(=O)CCC(=O)Nc2ccc(N3CCN(C)CC3)cc2C)c1	nt	nt	nt	-1	-10	nt
CCCNc1c(NS(=O)(=O)c2ccc(Br)cc2)c(=O)oc2ccccc12	11	-6	9	-1	46*	-19
COCCn1c(C)cc(C(=O)COC(=O)c2ccc(Br)o2)c1C	4	?	-57	0	-4	11
COc1cc(CN2CCC(n3nccc3NC(=O)C3CC3)CC2)cc(OC)c1	1	-2	-13	1	-4	0
O=C(NCCc1ccc(Cl)cc1)c1ccc2c(c1)OCO2	1	64	99*	1	9	6
O=C(COC(=O)Cc1c[nH]c2ccccc12)Nc1c(Cl)cccc1C(F)(F)F	nt	-2	-9	1	-2	-26
COc1ccc(NC(=O)CCc2nnc3ccc(NCc4ccc5c(c4)OCO5)nn23)cc1	5	23	66*	-1	?	9
O=C(C1CCC(CNS(=O)(=O)c2cccc3cccnc23)CC1)N1CCCC1 (stereo not drawn)	3	-86*	-89	-1	-9	-1
COc1ccc(S(=O)(=O)CCC(=O)Nc2cc(C)ccc2OC)cc1	-4	-66*	-73	2	2	9
Cn1ncc(Cl)c1C(=O)N1CCN(c2ccc(Cl)c(Cl)c2)CC1	-2	-2	-9	13	2	-1
Cc1ccc(S(=O)(=O)N2CCN(C(=O)c3c(-c4ccccc4)noc3C)CC2)c(C)c1	-4	-76*	-79	0	-14	-2
COc1ccc(-n2nc3c(N4CCC(C(=O)NCc5ccccc5C)CC4)nnc(C)c3c2C)cc1	2	2	-2	-2	77*	-10
CCC(NC(=S)NC1CCCCC1)c1ccccc1 (stereo not drawn)	-1	-87*	-90	1	-2	3
COc1ccc(-n2cccc2/C=C2/NC(=O)N(c3cccc(Cl)c3)C2=O)cc1	5	-63*	-66	1	8	2
CCC(C)N(C(=O)C(F)(F)F)C(C(=O)NC1CCCCC1)c1ccncc1 (stereo not drawn)	3	-52*	-63	0	-9	1
O=C(Nc1ccc2c(c1)OCCO2)C1CCN(S(=O)(=O)Cc2ccccc2)CC1	-4	2	-15	1	7	1
CCOC(=O)c1c(-c2ccccc2)cn2c(C)cc(C)nc12	-2	24	59*	0	-9	5
COc1cc(C(C)=O)ccc1OC(=O)N1CCOCC1	nt	nt	nt	0	nt	nt
